Residue numbers refer to the chain shown, from its start.

We go through 32 sequences from paper PMC3315485, “Probing the Informational and Regulatory Plasticity of a Transcription Factor DNA–Binding Domain”.

The first test deals with T1, MarA wild type (WQR) (Escherichia coli, UniProt P0ACH5 1-127).
T1 sequence: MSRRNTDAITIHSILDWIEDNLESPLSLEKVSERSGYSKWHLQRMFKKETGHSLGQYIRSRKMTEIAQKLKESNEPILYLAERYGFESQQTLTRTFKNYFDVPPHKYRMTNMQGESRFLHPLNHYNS
Put plainly: MITOMI; MITOMI, 295 K (22 C); buffer, salt and pH not stated in the material; high values mean tight binding. The following applies: protein: ivt; label: fluorescent; dsDNA, one strand shown. The method in brief:
(§1)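 Association constants were determined by MITOMI and are expressed for each site relative to the site with the highest affinity for the same protein variant. The MarA protein variants were made with the RTS E. coli HY kit by in vitro transcription and translation and labelled through addition of tRNA-lys-bodipy-fl. Testing covered 64 synthesized mar binding site variants, with fluorescence read on Genepix at 295K.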
Turning to ATGGTGCGTTTTGCTAAAT, the binding signal was 0.304 Ka relative to the best site of the variant.

With ATGTGGCGTTTTGCTAAAT, the binding signal was 0.242 Ka relative to the best site of the variant.

On to ATGACCCGTTTTGCTAAAT, for which the binding signal was 0.32 Ka relative to the best site of the variant.

As to ATGTACCGTTTTGCTAAAT, the binding signal is 0.215 Ka relative to the best site of the variant.

With ATGCTTCGTTTTGCTAAAT, the binding signal was 0.341 Ka relative to the best site of the variant.

ATGGTCCGTTTTGCTAAAT: the binding signal is 0.209 Ka relative to the best site of the variant.

As to ATGTTGCGTTTTGCTAAAT, the binding signal was 0.405 Ka relative to the best site of the variant.

Turning to ATGCCGCGTTTTGCTAAAT, the binding signal was 0.414 Ka relative to the best site of the variant.

In the case of ATGTAACGTTTTGCTAAAT, the binding signal is 0.345 Ka relative to the best site of the variant.

Turning to ATGATACGTTTTGCTAAAT, the binding signal is 0.279 Ka relative to the best site of the variant.

ATGAAACGTTTTGCTAAAT: the binding signal was 0.124 Ka relative to the best site of the variant.

For ATGTGTCGTTTTGCTAAAT, the binding signal was 0.284 Ka relative to the best site of the variant.

For ATGTGACGTTTTGCTAAAT, the binding signal is 0.253 Ka relative to the best site of the variant.

Take ATGGCGCGTTTTGCTAAAT: the binding signal was 0.334 Ka relative to the best site of the variant.

For ATGACTCGTTTTGCTAAAT, the binding signal is 0.378 Ka relative to the best site of the variant.

Consider ATGATTCGTTTTGCTAAAT, for which the binding signal was 0.264 Ka relative to the best site of the variant.

As to ATGTCGCGTTTTGCTAAAT, the binding signal was 0.426 Ka relative to the best site of the variant.

For the sequence ATGTGCCGTTTTGCTAAAT, the binding signal was 0.245 Ka relative to the best site of the variant.

With ATGTTCCGTTTTGCTAAAT, the binding signal is 0.197 Ka relative to the best site of the variant.

Consider ATGAAGCGTTTTGCTAAAT, for which the binding signal was 0.256 Ka relative to the best site of the variant.

Turning to ATGATCCGTTTTGCTAAAT, the binding signal was 0.22 Ka relative to the best site of the variant.

Turning to ATGTCTCGTTTTGCTAAAT, the binding signal is 0.301 Ka relative to the best site of the variant.

In the case of ATGCCACGTTTTGCTAAAT, the binding signal was 0.646 Ka relative to the best site of the variant.

With ATGATGCGTTTTGCTAAAT, the binding signal is 0.319 Ka relative to the best site of the variant.

Regarding ATGGCACGTTTTGCTAAAT, the binding signal is 1 Ka relative to the best site of the variant.

As for ATGAGGCGTTTTGCTAAAT, the binding signal was 0.283 Ka relative to the best site of the variant.

In the case of ATGGGTCGTTTTGCTAAAT, the binding signal was 0.232 Ka relative to the best site of the variant.

Consider ATGGGGCGTTTTGCTAAAT, for which the binding signal is 0.307 Ka relative to the best site of the variant.

With ATGAGACGTTTTGCTAAAT, the binding signal was 0.307 Ka relative to the best site of the variant.

Turning to ATGTAGCGTTTTGCTAAAT, the binding signal was 0.284 Ka relative to the best site of the variant.

As to ATGCCTCGTTTTGCTAAAT, the binding signal is 0.454 Ka relative to the best site of the variant.

For ATGACGCGTTTTGCTAAAT, the binding signal is 0.362 Ka relative to the best site of the variant.

The target of the next test is T2, MarA RQR (Escherichia coli, UniProt P0ACH5 1-127, W40R).
T2 sequence: T1 sequence with W40R
The test is described as above. The note with it: protein: ivt; label: fluorescent; dsDNA, one strand shown. The method in brief: as §1
Turning to ATGGTGCGTTTTGCTAAAT, the binding signal was 0.115 Ka relative to the best site of the variant.

ATGTGGCGTTTTGCTAAAT: the binding signal was 0.105 Ka relative to the best site of the variant.

Turning to ATGACCCGTTTTGCTAAAT, the binding signal is 0.701 Ka relative to the best site of the variant.

In the case of ATGTACCGTTTTGCTAAAT, the binding signal is 0.142 Ka relative to the best site of the variant.

Regarding ATGCTTCGTTTTGCTAAAT, the binding signal was 0.157 Ka relative to the best site of the variant.

On to ATGGTCCGTTTTGCTAAAT, for which the binding signal is 0.18 Ka relative to the best site of the variant.

As to ATGTTGCGTTTTGCTAAAT, the binding signal is 0.193 Ka relative to the best site of the variant.

Take ATGCCGCGTTTTGCTAAAT: the binding signal is 0.195 Ka relative to the best site of the variant.

For the sequence ATGTAACGTTTTGCTAAAT, the binding signal is 0.135 Ka relative to the best site of the variant.

Turning to ATGATACGTTTTGCTAAAT, the binding signal was 0.108 Ka relative to the best site of the variant.

For ATGAAACGTTTTGCTAAAT, the binding signal was 0.0424 Ka relative to the best site of the variant.

As to ATGTGTCGTTTTGCTAAAT, the binding signal is 0.132 Ka relative to the best site of the variant.

Turning to ATGTGACGTTTTGCTAAAT, the binding signal was 0.11 Ka relative to the best site of the variant.

Turning to ATGGCGCGTTTTGCTAAAT, the binding signal was 0.577 Ka relative to the best site of the variant.

For the sequence ATGACTCGTTTTGCTAAAT, the binding signal was 0.586 Ka relative to the best site of the variant.

Consider ATGATTCGTTTTGCTAAAT, for which the binding signal is 0.122 Ka relative to the best site of the variant.

In the case of ATGTCGCGTTTTGCTAAAT, the binding signal was 0.635 Ka relative to the best site of the variant.

Consider ATGTGCCGTTTTGCTAAAT, for which the binding signal was 0.134 Ka relative to the best site of the variant.

Turning to ATGAAGCGTTTTGCTAAAT, the binding signal was 0.0942 Ka relative to the best site of the variant.

As for ATGATCCGTTTTGCTAAAT, the binding signal is 0.117 Ka relative to the best site of the variant.

Regarding ATGTCTCGTTTTGCTAAAT, the binding signal is 0.956 Ka relative to the best site of the variant.

For ATGCCACGTTTTGCTAAAT, the binding signal is 0.243 Ka relative to the best site of the variant.

Take ATGATGCGTTTTGCTAAAT: the binding signal was 0.106 Ka relative to the best site of the variant.

Consider ATGGCACGTTTTGCTAAAT, for which the binding signal was 0.647 Ka relative to the best site of the variant.

With ATGAGGCGTTTTGCTAAAT, the binding signal was 0.103 Ka relative to the best site of the variant.

For the sequence ATGGGTCGTTTTGCTAAAT, the binding signal is 0.141 Ka relative to the best site of the variant.

Take ATGGGGCGTTTTGCTAAAT: the binding signal is 0.11 Ka relative to the best site of the variant.

Take ATGAGACGTTTTGCTAAAT: the binding signal is 0.0985 Ka relative to the best site of the variant.

On to ATGTAGCGTTTTGCTAAAT, for which the binding signal is 0.0898 Ka relative to the best site of the variant.

In the case of ATGCCTCGTTTTGCTAAAT, the binding signal was 0.232 Ka relative to the best site of the variant.
